Reference: ChEMBL document CHEMBL1157539, “Thousands of chemical starting points for antimalarial lead identification” (Nature, 2010)

What follows are compounds tested on Plasmodium falciparum (assay: GSK_TCMDC: Inhibition of Plasmodium falciparum 3D7 in whole red blood cells, using parasite LDH activity as an index of growth. Test compounds present at 2uM).
Type: functional
`CC(C)(C)c1ccc(CNC(=O)c2ccc(-c3nc4cc(C(C)(C)C)ccc4[nH]3)cc2)cc1` showed an Inhibition of 96%.
`Cl.c1cc2[nH]c(CCCCCc3nc4cc(C5=N[C@@H]6CCCC[C@@H]6N5)ccc4[nH]3)nc2cc1C1=N[C@@H]2CCCC[C@@H]2N1` gave an Inhibition of 96%.
`CC1CN(c2cccc3c2nc(-c2cncc(C#N)c2)n3CCNCc2ccccc2)CC(C)O1.O=C(O)C(F)(F)F` (stereo not given) showed an Inhibition of 83%.
Compound `Cc1cc(N[C@@H](CC(C)C)C(=O)NCc2cccs2)nc(NCCc2ccccc2)n1.O=C(O)C(F)(F)F` has an Inhibition of 94%.
`CC(C)NCc1cccc(-c2cccc(NC(=O)c3cccc(C#N)c3)c2)c1.O=C(O)C(F)(F)F` gave an Inhibition of 99%.
For `CCn1c(-c2nonc2N)nc2c(-c3cccc(NC(=O)Nc4cccc(OC)c4)c3)ncc(OCCCN)c21.O=C(O)C(F)(F)F`, the Inhibition was 92%.
`Cc1nnsc1C(=O)Nc1cccc(-c2ccc(-c3nc4ccccc4[nH]3)s2)c1` showed an Inhibition of 89%.
Compound `Cc1cc(OCc2ccncc2)cc2c1C(=O)CC(C)(C)O2` has an Inhibition of 99%.
For `CC(C)N1CCN(C(CN2CCN(CCCOc3cccc4ccccc34)CC2)c2ccc(F)cc2)CC1.Cl` (stereo not given), the Inhibition was 100%.
Work on `CCC1CCCCN1S(=O)(=O)c1ccc(NC(=O)c2cc(C)on2)cc1` (stereo not given) yielded an Inhibition of 86%.
`Cc1cc(-c2cnc(N)c(-c3ccc(N4CCN(C)CC4)nc3)c2)cc(C)c1O` showed an Inhibition of 91%.
With `Fc1ccc2[nH]c(-c3cccc(-c4ccc(CN5CCN(c6cnccn6)CC5)cc4)c3)nc2c1.O=C(O)C(F)(F)F` the Inhibition was 96%.
Compound `CC(C)C[C@@H](C(=O)N[C@H](C(=O)Nc1nccs1)C(C)(C)C)[C@H](CCC(F)(F)F)N(O)C=O` has an Inhibition of 97%.
For `Cc1[nH]c2ccccc2c1CC1CCN(CC2CCN(C(=O)/C=C/c3ccc(Cl)c(Cl)c3)CC2)CC1`, the Inhibition was 92%.
`Cc1cc(-c2ccc3c(c2)CCN(CCC2CCC(NC(=O)/C=C/c4cccc(F)c4)CC2)CC3)on1.Cl` (stereo not given) was tested, and the Inhibition was 95%.
With `O=C(Nc1ccc(Cl)cc1C(=O)Nc1ccncc1)c1ccc(Cl)cc1Cl` the Inhibition was 99%.
`O=C(Nc1ccc(I)cc1)N1CCc2sccc2C1CN1CCCCC1` (stereo not given) was tested, and the Inhibition was 90%.
`CC1(C)N=C(N)N=C(N)C1c1ccc(Cl)cc1.Cl` (stereo not given) showed an Inhibition of 96%.
Work on `CN1CCN(CC(=O)Nc2ccc(-c3ccc(-c4nc5ccccc5[nH]4)s3)cc2)CC1` yielded an Inhibition of 100%.
In the case of `O=C(CCOc1ccccc1)NCC1CCCO1` (stereo not given), the Inhibition is reported as 92%.
Work on `COc1ccc(NC(=O)/C=C/c2ccccc2Cl)cc1OCCN1CCC(NCc2cccnc2)CC1` yielded an Inhibition of 100%.
Compound `COc1cccc2cc(C(=O)N[C@@H](CC(C)C)C(=O)N[C@H](/C=N/NC(=O)c3ccccc3)Cc3c[nH]cn3)oc12` has an Inhibition of 99%.
In the case of `Cc1cc(CNCCCCCNCc2ccc(Cl)cc2)ccc1O`, the Inhibition is reported as 98%.
For `Cc1[nH]c(C)c(-c2ccc(OCc3ccc(F)cc3)cc2)c(=O)c1Br`, the Inhibition was 98%.
`CCCn1c(Sc2ccc(C#N)c([N+](=O)[O-])c2)nnc1-c1cc(OC)cc(OC)c1` showed an Inhibition of 98%.
Work on `Cl.O=c1cc(NCCCNCc2ccc(Cl)c(Cl)c2)[nH]c2ccc(Oc3ccccc3)cc12` yielded an Inhibition of 92%.
`COC(=O)c1cccc(N2CCN(CCCNC(=O)/C(=C/C=C/c3cc4cc(Cl)c(Cl)cc4[nH]3)OC)CC2)c1.Cl` was tested, and the Inhibition was 100%.
In the case of `COc1cccc2c1CCN(CCN1CCC(NC(=O)c3ccc(-c4cccc(Cl)c4Cl)cc3)CC1)C2`, the Inhibition is reported as 100%.
In the case of `COc1cccc(NC(=O)Nc2ccc(Nc3nc(C)cc(N(C)C)n3)cc2)c1`, the Inhibition is reported as 100%.
`O=C(/C=C/c1ccccc1Cl)Nc1ccc(Br)c(OCCN2CCN(CCN3CCOCC3)CC2)c1.O=C(O)C(=O)O` showed an Inhibition of 98%.
`CCN(CC)c1ccc(C(c2ccc(N(CC)CC)cc2)c2cccc([N+](=O)[O-])c2)cc1` was tested, and the Inhibition was 91%.
With `CCCc1cc(NCC)nc(Nc2ccc(F)cc2)n1` the Inhibition was 86%.
In the case of `Clc1cccc(CNC2CCN(CC3CCCCC3)CC2)c1.O=C(O)C(F)(F)F`, the Inhibition is reported as 97%.
For `CCN(CCN(C)C)Cc1ccc(-c2ccc(NS(=O)(=O)c3cccc4cccnc34)cc2)cc1.O=C(O)C(F)(F)F`, the Inhibition was 91%.
For `COc1cc(NC(=O)c2cccs2)c(C(=O)NCc2ccc(C)cc2)cc1OC`, the Inhibition was 93%.
Compound `COc1cccc(C(=O)NCCc2cccc(Cl)c2)c1Oc1ccccc1` has an Inhibition of 97%.
`CCCC1N=C(N)N=C(N)N1c1ccccc1.Cl` (stereo not given) was tested, and the Inhibition was 93%.
Work on `CN(CCCN(C)c1cc(NC(=O)c2ccc(F)cc2)ccn1)Cc1cccc(O)c1.O=C(O)C(F)(F)F` yielded an Inhibition of 90%.
Compound `CC(=O)O.Nc1nc(N)c2cc3ccc(OCc4ccccc4)cc3nc2n1` has an Inhibition of 100%.
`CCC(C(=O)Nc1ccccc1)n1nc(-c2ccc(C)c(S(=O)(=O)N3CCCCC3)c2)ccc1=O` (stereo not given) showed an Inhibition of 85%.

Each compound was assayed on Plasmodium falciparum (assay: GSK_TCMDC: Inhibition of Plasmodium falciparum Dd2 in whole red blood cells, using parasite LDH activity as an index of growth. Test compounds present at 2uM).
Type: functional
`CC(C)(C)c1ccc(CNC(=O)c2ccc(-c3nc4cc(C(C)(C)C)ccc4[nH]3)cc2)cc1` was tested, and the Inhibition was 49%.
With `Cl.c1cc2[nH]c(CCCCCc3nc4cc(C5=N[C@@H]6CCCC[C@@H]6N5)ccc4[nH]3)nc2cc1C1=N[C@@H]2CCCC[C@@H]2N1` the Inhibition was 98%.
With `CC1CN(c2cccc3c2nc(-c2cncc(C#N)c2)n3CCNCc2ccccc2)CC(C)O1.O=C(O)C(F)(F)F` (stereo not given) the Inhibition was 9%.
`Cc1cc(N[C@@H](CC(C)C)C(=O)NCc2cccs2)nc(NCCc2ccccc2)n1.O=C(O)C(F)(F)F` was tested, and the Inhibition was 8%.
Compound `CC(C)NCc1cccc(-c2cccc(NC(=O)c3cccc(C#N)c3)c2)c1.O=C(O)C(F)(F)F` has an Inhibition of 22%.
`CCn1c(-c2nonc2N)nc2c(-c3cccc(NC(=O)Nc4cccc(OC)c4)c3)ncc(OCCCN)c21.O=C(O)C(F)(F)F` was tested, and the Inhibition was 69%.
For `Cc1nnsc1C(=O)Nc1cccc(-c2ccc(-c3nc4ccccc4[nH]3)s2)c1`, the Inhibition was 13%.
`Cc1cc(OCc2ccncc2)cc2c1C(=O)CC(C)(C)O2` showed an Inhibition of 0%.
In the case of `CC(C)N1CCN(C(CN2CCN(CCCOc3cccc4ccccc34)CC2)c2ccc(F)cc2)CC1.Cl` (stereo not given), the Inhibition is reported as 75%.
`CCC1CCCCN1S(=O)(=O)c1ccc(NC(=O)c2cc(C)on2)cc1` (stereo not given) was tested, and the Inhibition was 53%.
For `Cc1cc(-c2cnc(N)c(-c3ccc(N4CCN(C)CC4)nc3)c2)cc(C)c1O`, the Inhibition was 33%.
`Fc1ccc2[nH]c(-c3cccc(-c4ccc(CN5CCN(c6cnccn6)CC5)cc4)c3)nc2c1.O=C(O)C(F)(F)F` was tested, and the Inhibition was 31%.
For `CC(C)C[C@@H](C(=O)N[C@H](C(=O)Nc1nccs1)C(C)(C)C)[C@H](CCC(F)(F)F)N(O)C=O`, the Inhibition was 71%.
With `Cc1[nH]c2ccccc2c1CC1CCN(CC2CCN(C(=O)/C=C/c3ccc(Cl)c(Cl)c3)CC2)CC1` the Inhibition was 14%.
In the case of `Cc1cc(-c2ccc3c(c2)CCN(CCC2CCC(NC(=O)/C=C/c4cccc(F)c4)CC2)CC3)on1.Cl` (stereo not given), the Inhibition is reported as 19%.
In the case of `O=C(Nc1ccc(Cl)cc1C(=O)Nc1ccncc1)c1ccc(Cl)cc1Cl`, the Inhibition is reported as 75%.
With `O=C(Nc1ccc(I)cc1)N1CCc2sccc2C1CN1CCCCC1` (stereo not given) the Inhibition was 0%.
Compound `CC1(C)N=C(N)N=C(N)C1c1ccc(Cl)cc1.Cl` (stereo not given) has an Inhibition of 0%.
`CN1CCN(CC(=O)Nc2ccc(-c3ccc(-c4nc5ccccc5[nH]4)s3)cc2)CC1` gave an Inhibition of 49%.
For `O=C(CCOc1ccccc1)NCC1CCCO1` (stereo not given), the Inhibition was 0%.
With `COc1ccc(NC(=O)/C=C/c2ccccc2Cl)cc1OCCN1CCC(NCc2cccnc2)CC1` the Inhibition was 88%.
`COc1cccc2cc(C(=O)N[C@@H](CC(C)C)C(=O)N[C@H](/C=N/NC(=O)c3ccccc3)Cc3c[nH]cn3)oc12` was tested, and the Inhibition was 90%.
In the case of `Cc1cc(CNCCCCCNCc2ccc(Cl)cc2)ccc1O`, the Inhibition is reported as 0%.
Work on `Cc1[nH]c(C)c(-c2ccc(OCc3ccc(F)cc3)cc2)c(=O)c1Br` yielded an Inhibition of 97%.
Compound `CCCn1c(Sc2ccc(C#N)c([N+](=O)[O-])c2)nnc1-c1cc(OC)cc(OC)c1` has an Inhibition of 79%.
In the case of `Cl.O=c1cc(NCCCNCc2ccc(Cl)c(Cl)c2)[nH]c2ccc(Oc3ccccc3)cc12`, the Inhibition is reported as 29%.
For `COC(=O)c1cccc(N2CCN(CCCNC(=O)/C(=C/C=C/c3cc4cc(Cl)c(Cl)cc4[nH]3)OC)CC2)c1.Cl`, the Inhibition was 59%.
In the case of `COc1cccc2c1CCN(CCN1CCC(NC(=O)c3ccc(-c4cccc(Cl)c4Cl)cc3)CC1)C2`, the Inhibition is reported as 38%.
`COc1cccc(NC(=O)Nc2ccc(Nc3nc(C)cc(N(C)C)n3)cc2)c1` was tested, and the Inhibition was 100%.
`O=C(/C=C/c1ccccc1Cl)Nc1ccc(Br)c(OCCN2CCN(CCN3CCOCC3)CC2)c1.O=C(O)C(=O)O` showed an Inhibition of 91%.
Work on `CCN(CC)c1ccc(C(c2ccc(N(CC)CC)cc2)c2cccc([N+](=O)[O-])c2)cc1` yielded an Inhibition of 68%.
In the case of `CCCc1cc(NCC)nc(Nc2ccc(F)cc2)n1`, the Inhibition is reported as 36%.
`Clc1cccc(CNC2CCN(CC3CCCCC3)CC2)c1.O=C(O)C(F)(F)F` was tested, and the Inhibition was 24%.
With `CCN(CCN(C)C)Cc1ccc(-c2ccc(NS(=O)(=O)c3cccc4cccnc34)cc2)cc1.O=C(O)C(F)(F)F` the Inhibition was 57%.
`COc1cc(NC(=O)c2cccs2)c(C(=O)NCc2ccc(C)cc2)cc1OC` showed an Inhibition of 88%.
`COc1cccc(C(=O)NCCc2cccc(Cl)c2)c1Oc1ccccc1` was tested, and the Inhibition was 90%.
For `CCCC1N=C(N)N=C(N)N1c1ccccc1.Cl` (stereo not given), the Inhibition was 0%.
In the case of `CN(CCCN(C)c1cc(NC(=O)c2ccc(F)cc2)ccn1)Cc1cccc(O)c1.O=C(O)C(F)(F)F`, the Inhibition is reported as 0%.
Compound `CC(=O)O.Nc1nc(N)c2cc3ccc(OCc4ccccc4)cc3nc2n1` has an Inhibition of 75%.
`CCC(C(=O)Nc1ccccc1)n1nc(-c2ccc(C)c(S(=O)(=O)N3CCCCC3)c2)ccc1=O` (stereo not given) showed an Inhibition of 67%.
